The record followed here is ChEMBL document CHEMBL4808148, “HDAC6 screening dataset using tau-based substrate in an enzymatic assay yields selective inhibitors and activators” (2021).

Several values for one entry are separate records, joined by “and”; a condition that tells them apart may be missing. Equal values may be shown once. About 390 (7%) of roughly 5,600 compounds showed an effect of 50% or more. The sample holds strong results, similar compounds and a random draw of the others, so the mix is not that of the screen.

The target in this test is T1, Protein deacetylase HDAC6 (Homo sapiens) (UniProt Q9UBN7).
T1 sequence (whole entry): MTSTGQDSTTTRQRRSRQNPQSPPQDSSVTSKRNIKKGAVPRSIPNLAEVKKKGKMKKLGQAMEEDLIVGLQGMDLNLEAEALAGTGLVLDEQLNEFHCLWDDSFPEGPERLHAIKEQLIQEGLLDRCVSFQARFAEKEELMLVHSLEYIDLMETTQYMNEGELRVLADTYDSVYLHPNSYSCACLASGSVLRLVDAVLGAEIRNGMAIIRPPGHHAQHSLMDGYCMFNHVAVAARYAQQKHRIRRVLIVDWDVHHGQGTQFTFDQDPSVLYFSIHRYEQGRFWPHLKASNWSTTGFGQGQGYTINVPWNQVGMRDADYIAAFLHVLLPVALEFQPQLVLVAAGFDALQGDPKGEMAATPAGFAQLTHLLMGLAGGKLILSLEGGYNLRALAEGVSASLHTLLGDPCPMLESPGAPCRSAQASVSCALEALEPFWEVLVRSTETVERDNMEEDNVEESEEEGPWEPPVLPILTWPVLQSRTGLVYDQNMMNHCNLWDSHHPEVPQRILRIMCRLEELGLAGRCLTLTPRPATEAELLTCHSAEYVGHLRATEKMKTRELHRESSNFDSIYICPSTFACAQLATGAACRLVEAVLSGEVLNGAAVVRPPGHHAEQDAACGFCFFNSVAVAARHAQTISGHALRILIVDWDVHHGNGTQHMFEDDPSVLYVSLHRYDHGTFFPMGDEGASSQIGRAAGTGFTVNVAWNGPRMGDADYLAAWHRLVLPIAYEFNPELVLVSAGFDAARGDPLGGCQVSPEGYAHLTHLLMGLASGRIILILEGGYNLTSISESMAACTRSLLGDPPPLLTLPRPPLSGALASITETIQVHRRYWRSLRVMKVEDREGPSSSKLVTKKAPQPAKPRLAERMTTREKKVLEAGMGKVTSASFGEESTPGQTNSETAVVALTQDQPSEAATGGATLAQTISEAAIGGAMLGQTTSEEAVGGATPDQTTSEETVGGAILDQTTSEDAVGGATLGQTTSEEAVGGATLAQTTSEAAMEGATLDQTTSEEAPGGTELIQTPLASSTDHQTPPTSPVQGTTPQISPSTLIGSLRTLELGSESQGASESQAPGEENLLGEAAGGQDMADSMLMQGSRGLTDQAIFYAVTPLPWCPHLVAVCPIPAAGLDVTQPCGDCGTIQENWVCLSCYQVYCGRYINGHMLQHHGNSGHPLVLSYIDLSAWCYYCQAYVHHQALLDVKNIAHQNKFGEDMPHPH
Particulars: at 10 µM.
In general, inhibition refers to the drop in the measured response relative to a control, in per cent. In the case of `O=c1c(O)c(-c2ccc(O)c(O)c2)oc2cc(O)cc(O)c12`, the inhibition came to 98.5%.

For `COc1cn(-c2ccc(-n3cccn3)cc2F)nc(-c2ccnn2-c2ccccc2)c1=O`, the inhibition was 0%.

Turning to `Cc1nc(N(C)C(=O)Cc2ccc(-c3ccccn3)cc2)sc1S(N)(=O)=O`, the inhibition worked out at 23.9%.

As to `Cc1nc(Cn2cnc3c2c(=O)n(C)c(=O)n3C)no1`, the inhibition was 24.3%.

As for `C[C@H](CCC(=O)O)[C@H]1CC[C@H]2[C@@H]3[C@H](O)C[C@@H]4C[C@H](O)CC[C@]4(C)[C@H]3CC[C@]12C`, the inhibition was 3.14%.

With `CCn1cnc(C(=O)NC)c1C(=O)NC`, the inhibition is -8.83%.

Regarding `CC(C)(C)NCC(O)c1cc(Cl)c(N)c(C(F)(F)F)c1` (stereo not drawn), the inhibition is 16.6%.

For `COc1cc(OC)nc(O[C@H](C(=O)O)C(OC)(c2ccccc2)c2ccccc2)n1`, the inhibition was determined as -2.76%.

As to `C[C@H](N)Cc1c[nH]cn1`, the inhibition was determined as 7.87%.

In the case of `c1ccc(OCc2ccc(CCCN3CCOCC3)cc2)cc1`, the inhibition was 45%.

For the compound `O=c1c2ccccc2[se]n1-c1ccccc1`, the inhibition was determined as 107%.

Take `CON(C)C(=O)[C@H](O)[C@H](Cc1ccccc1)NC(=O)c1cc2cc(Cl)ccc2[nH]1`: the inhibition amounted to 5.68%.

Consider `Cc1c(N)cccc1Cn1ccc(OCCc2cccs2)cc1=O`, for which the inhibition was -7.53%.

With `CCCCCCCCCC(=O)OCCN1CCN(CCCN2c3ccccc3Sc3ccc(C(F)(F)F)cc32)CC1`, the inhibition is 1.38%.

`CC(=O)N[C@H](C=O)[C@@H](O)[C@H](O)[C@H](O)CO`: the inhibition came out at 19.4%.

Take `NC(=O)c1ncn([C@@H]2O[C@H](CO)[C@@H](O)[C@H]2O)n1`: the inhibition came out at -7.83%.

In the case of `O=C1c2ccccc2C(=O)c2ccccc21`, the inhibition is 44.4%.

Turning to `c1ccc2sc(SNC3CCCCC3)nc2c1`, the inhibition turned out to be 80%.

Consider `O=S(=O)(O)c1ccc(O)cc1`, for which the inhibition was 4.16%.

With `CCC[S+]([O-])c1ccc2[nH]c(NC(=O)OC)nc2c1` (stereo not drawn), the inhibition was 18.6%.

Take `NCCCC[C@H](N)C(=O)O`: the inhibition was -8.14%.

For the compound `CC(C)C[C@H](NC(=O)[C@H](CCCCN)NC(=O)[C@H](CCCNC(=N)N)NC(=O)[C@H](C)NC(=O)[C@H](CO)NC(=O)[C@H](CCCCN)NC(=O)[C@H](CCCNC(=N)N)NC(=O)[C@H](C)NC(=O)CNC(=O)[C@@H](NC(=O)[C@H](Cc1ccccc1)NC(=O)CNC(=O)CNC(=O)[C@@H](N)Cc1ccccc1)[C@@H](C)O)C(=O)N[C@@H](C)C(=O)N[C@@H](CC(N)=O)C(=O)N[C@@H](CCC(N)=O)C(=O)O`, the inhibition came to 3.21%.

For `CSc1nc(N)cc(Oc2ccc(-c3nnc(Nc4cccc(C(F)(F)F)c4)[nH]3)cc2)n1`, the inhibition turned out to be 10.4%.

Regarding `C[C@H](CCC(=O)O)[C@H]1CC[C@H]2[C@@H]3CC[C@@H]4C[C@H](O)CC[C@]4(C)[C@H]3CC[C@]12C`, the inhibition was found to be -5.26%.

As to `Nc1ccc(C(=O)OCC(O)CO)cc1` (stereo not drawn), the inhibition came to 14.1%.

As for `O=C(NO)c1cnc(N2CCN(S(=O)(=O)c3ccc4ccccc4c3)CC2)nc1`, the inhibition came to 102%.

Turning to `OC[C@H]1O[C@H](O[C@H]2O[C@H](CO)[C@@H](O)[C@H](O)[C@H]2O)[C@H](O)[C@@H](O)[C@@H]1O`, the inhibition is -9.27%.

For `CN1CC[C@@H](NC(=O)Nc2ccc(C#N)cc2)C[C@@H]1c1nc2ccccc2[nH]1`, the inhibition stood at -9.46%.

On to `C[C@@H](C1=C(CCN(C)C)Cc2ccccc21)c1ccccn1`, for which the inhibition was found to be -1.4%.

Take `O=C(COc1ccc(Cl)cc1)N[C@H]1CC[C@H](NC(=O)COc2ccc(Cl)cc2)CC1`: the inhibition came out at -5.96%.

With `C(=C\c1ccccc1)/CN1CCN(CCOC(c2ccccc2)c2ccccc2)CC1`, the inhibition amounted to -6.12%.

As for `C[C@H]1CN(Cc2ccc(CC(=O)N3CCC(Nc4cccc(F)c4)CC3)cc2)CCN1`, the inhibition came to 44.9%.

Regarding `COc1cc(C(=O)c2c(C)oc3c(O)c(OC)ccc23)cc(OC)c1OC`, the inhibition worked out at 31.9%.

For `C[C@]12CC[C@H]3C(=CCc4cc(O)ccc43)[C@@H]1CCC2=O`, the inhibition came to 53.8%.

In the case of `CCn1c(=O)n(C2=C(CO)CN(CC3CCCCCCC3)CC2)c2ccccc21`, the inhibition is -8.59%.

Regarding `O=C1NC(=O)c2c1c1c3ccccc3n3c1c1c2c2ccccc2n1C1CCC3O1`, the inhibition is 1.84%.

Consider `CC(C)(C(=O)O)c1ccc(C(=O)CCCN2CCC(OC(c3ccccc3)c3ccccc3)CC2)cc1`, for which the inhibition amounted to 3.08%.

Consider `O=C(Nc1cccc(Cl)c1)c1ccccn1`, for which the inhibition came out at 104%.

As for `Cc1cc(O)c2c(c1)C(=O)c1cc(O)cc(O)c1C2=O`, the inhibition came to 99.6%.

`CN[C@H]1C[C@@H](N)[C@H](O)[C@@H](O[C@@H]2O[C@H](CO)[C@H](O)[C@@H]3OC4(O[C@H]23)O[C@H]([C@@H](N)CO)[C@H](O)[C@H](O)[C@H]4O)[C@@H]1O` (stereo partly drawn): the inhibition came out at 6.11%.

In the case of `CCOCOC[C@H](C[C@H](C)C(=O)NO)NC(=O)c1ccc(Oc2ccccc2)cc1`, the inhibition was found to be 25.9%.

As for `O=C(O)c1cc(/N=N/c2ccc(O)c(C(=O)O)c2)ccc1O`, the inhibition worked out at 98.2%.

With `CN1CCN(c2ccc3ccccc3n2)CC1`, the inhibition turned out to be 44.6%.

In the case of `O=C(Nc1ccc(Cl)cc1)Nc1ccc(Cl)c(Cl)c1`, the inhibition came to 52.2%.

In the case of `Cn1nnc(-c2ccc(-c3ccc(N4C[C@H](COP(=O)(O)O)OC4=O)cc3F)cn2)n1`, the inhibition was -2.24%.

Turning to `CCOC(=O)[C@H](CCc1ccccc1)N[C@@H](C)C(=O)N1Cc2cc(OC)c(OC)cc2C[C@H]1C(=O)O`, the inhibition came to -0.68%.

Regarding `C/C(=N\NC(=N)N)c1cc(NC(=O)CCCCCCCCC(=O)Nc2cc(/C(C)=N/NC(=N)N)cc(/C(C)=N/NC(=N)N)c2)cc(/C(C)=N/NC(=N)N)c1`, the inhibition was found to be 77.6%.

As to `CCN1CCN(Cc2ccc(C(=O)Nc3ccc(C)c(Oc4ccc5c(c4)CC(=O)N5)c3)cc2C(F)(F)F)CC1`, the inhibition is 42.8%.

Consider `O=C1CCC2CCC(=O)N12`, for which the inhibition was 5.05%.

For `CNC(=O)Oc1ccccc1OC(C)C`, the inhibition worked out at 19.4%.

Turning to `C#CCC(Cc1cnc2nc(N)nc(N)c2n1)c1ccc(C(=O)N[C@@H](CCC(=O)O)C(=O)O)cc1` (stereo partly drawn), the inhibition worked out at 30%.

For `CO[C@@H](C(=O)N1Cc2[nH]nc(NC(=O)c3ccc(N4CCN(C)CC4)cc3)c2C1)c1ccccc1`, the inhibition is 21.1%.

`CCOc1ccc(S(=O)(=O)O)c2cccnc12`: the inhibition came out at 102%.

Consider `O=[N+]([O-])c1cc(Cl)ccc1S(=O)(=O)c1ccccc1`, for which the inhibition was found to be 13.8%.

For the compound `O=C(NCc1cccc(O)c1)Nc1nc(-c2ccncc2)cs1`, the inhibition is 3.24% and 13.9%.

Take `N#CCC(=O)c1ccccc1`: the inhibition was 19.1%.

On to `CN(C)CCN1C(=O)c2cccc3cc(NC(N)=O)cc(c23)C1=O`, for which the inhibition was determined as -8.72%.

Take `Cc1cc(NC(=O)C(c2ccccc2)N2CCCc3ccccc32)no1` (stereo not drawn): the inhibition worked out at 6.26%.

Take `Cc1ccc2c(c1)Cc1c(C(=O)NN3CCCCC3)nn(-c3ccc(Cl)cc3Cl)c1-2`: the inhibition amounted to 1.48%.

For `CCCOc1ccc2c(c1)CC[C@@H]1[C@@H]2CC[C@]2(C)[C@@H](OC)CC[C@@H]12`, the inhibition came out at -9.5%.

In the case of `OCCn1cc(-c2ccc3c(c2)CC/C3=N\O)c(-c2ccncc2)n1`, the inhibition turned out to be -0.22%.

`N[C@@H](CC(=O)N1CCn2c(nnc2C(F)(F)F)C1)Cc1n[nH]c2c(F)c(F)ccc12`: the inhibition is 18.7%.

As for `COc1ccc(N2CCOCC2)c2sc(NC(=O)N3CCC(C)(O)CC3)nc12`, the inhibition was 2.18%.

`O=C(/C=C/c1ccc2ccccc2n1)c1ccncc1`: the inhibition was 91.9%.

As for `O=C(/C=C/c1cccc(F)c1)NC1CC1`, the inhibition was determined as 52.8%.

Consider `O=C(O)CC(S)C(=O)O` (stereo not drawn), for which the inhibition worked out at 18.6%.

For `O=C(Nc1ccc(Br)cc1)c1cc(Br)cc(Br)c1O`, the inhibition was found to be 100%.

On to `O=C(O)c1ccc(-c2ccc3cc(C45CC6CC(CC(C6)C4)C5)c(O)cc3c2)cc1`, for which the inhibition is -6.28%.
